# Screen size: about 320,000 compounds; about 2,100 (0.66%) were called active. Not shown: some 53% with an inconclusive outcome. Calls come from the whole dose curve; as a rule, active = well fitted inhibition curve with a large enough effect in the signal ratio, with a control signal flat (not every such curve was filed as active); inconclusive = small, poorly fitted or top-dose-only effect, or effect the other way, or a change in a side signal; inactive = flat fitted curve, though single readings scatter; the % refers to the signal ratio. What follows is part of a selection rich in actives, with near analogues and random picks from the rest.
# Test: qHTS Assay for Lipid Storage Modulators in Drosophila S3 Cells;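 for cell number change: cells counted by Cell Tracker Red CMTPX staining in the red channel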; for lipid storage change, negative = inhibition: % is set by controls: 0 for no effect and ±100 for the full control effect
# Conditions: BODIPY lipid droplet fluorescence, 18-24 h, cells fed with added oleic acid; cell number change: measured here: cell count max response; series mostly up to 46.1 µM; lipid storage change, negative = inhibition: at the top concentration
# Procedure, shortened: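 Drosophila S3 cells loaded with oleic acid (400 uM, as added) and compounds at several concentrations; lipid droplets imaged by 488-nm laser-scanning cytometry, 500–530 nm intensity and object ratio to cell channel. Percent activity normalized to 20 uM Triacsin C.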
# Potency is the fitted concentration of half-maximal effect.
SMILES,"lipid storage change, negative = inhibition",Potency,cell number change [%],outcome
COc1ccccc1OCC(=O)Nc1ccc(N2CCOCC2)cc1N1CCOCC1,-21.3% (inactive),,2.71,
Cc1cc(C=O)c(C)n1-c1cccc(C(=O)O)c1,22.3% (inactive),,7.64,
O=C1C2C3c4ccccc4C(c4ccccc43)C2C(=O)N1/N=C/c1cccc(O)c1 (stereo not given),3.58% (inactive),,9.29,
COc1cccc(NC(=S)NCc2cccnc2)c1,-1.84% (inactive),,,
COc1ccc(N2C(=O)NC(NC(=O)C(C)(C)C)(C(F)(F)F)C2=O)cc1 (stereo not given),4.27% (inactive),,-16.8,
COc1ccc(C(=O)Nc2nnc(SCC(=O)NCc3ccco3)s2)cc1OC,-13.8% (inactive),,,
CCC(C)[C@H](NC(=O)NCc1cccc(OC)c1)C(=O)O (stereo not given in full),,6.51 µM (active),1.61,
CCOC(=O)c1cccc(NC(=O)c2ccc(NC(=O)C3CCCO3)cc2)c1 (stereo not given),,14.6 µM (active),-4.84,
COc1cccc(NC(=O)CN(C)C(=O)c2ccccc2-c2nc3ccccc3s2)c1,,,-6.15,inactive
c1ccc(CCNCC2COc3ccccc3O2)cc1 (stereo not given),7.04% (inactive),,16.7,
CC(C)C[C@@H](CSc1ccc(Br)cc1)N1CCN(C)CCC1=O,14.2% (inactive),,-4.06,
O=C(CS(=O)(=O)Cc1ccccc1)NCc1ccco1,-0.383% (inactive),,-5.74,
CCC(C)NCCOCCSc1ccc(Cl)cc1 (stereo not given),0.747% (inactive),,14.1,
O=C(Nc1nc2ccccc2s1)C1CC(=O)N(c2ccc(Br)cc2)C1 (stereo not given),,,1.03,inactive
CC(=O)Nc1cccc(Oc2ncnc3scc(-c4ccccc4)c23)c1,9.37% (inactive),,1.71,
O=C(COC(=O)C1CCN(c2ccc(C(F)(F)F)cn2)CC1)NCc1ccc(Cl)cc1Cl,-2.28% (inactive),,7.81,
COc1ccc(OC)c(S(=O)(=O)N2CCC(C(=O)N3CCN(Cc4ccccc4)CC3)CC2)c1,,8.2 µM (active),-36.9,
NC(=O)N/N=C(/CCCCCC/C(=N\NC(N)=O)c1ccccc1)c1ccccc1,-11.9% (inactive),,2.15,
CC(=O)c1sc(NC(=O)c2cc(=O)c3ccccc3o2)nc1C,-6.15% (inactive),,-11.4,
COc1ccc(CN2CC(C(=O)NCC3CCCO3)CC2=O)cc1 (stereo not given),0.667% (inactive),,14,

SMILES,"lipid storage change, negative = inhibition",Potency,cell number change [%],outcome
CCn1c(=O)cc(SCC(=O)NCc2ccccn2)c2ccccc21,-9.58% (inactive),,,
CC1=NN(C(N)=S)C(=O)C1N=Nc1ccccc1Cl (stereo not given),,6.51 µM (active),-28.8,
O=C(NCCCN1CCOCC1)c1ccccc1,,20.6 µM (active),-23.2,
CN(C)S(=O)(=O)c1cccc(C(=O)NCCNC(=O)c2cccc(S(=O)(=O)N(C)C)c2)c1,-11.8% (inactive),,-23.4,
CNC(=O)/C(C#N)=C\c1ccc(CNS(=O)(=O)c2ccc(Cl)cc2)o1,-15.4% (inactive),,-11.3,
CC1Cc2ccccc2N1C(=O)CSc1ccccc1 (stereo not given),14.5% (inactive),,-23.8,
CC(C)COc1ccccc1C(=O)NC(CO)C(=O)O (stereo not given),10% (inactive),,-5.46,
Cn1cc(CN2CCC(N3CCNC(=O)CC3)CC2)c(-c2ccccc2F)n1,-10.8% (inactive),,-9.69,
COc1cc(NC(=O)c2cc3ccccc3o2)ccc1NC(=O)c1ccco1,,0.58 µM (active),2.99,
CCN(CC)c1ccc(/C=N/NC(=O)C(O)(c2ccccc2)c2ccccc2)o1,,20.6 µM (active),-15.7,
COc1ccc(NC(=O)CCN2CCCCC2)cc1,,18.4 µM (active),-13.9,
CCOC(=O)C1CCN(CC(=O)Nc2c(C(=O)OC)n(C)c3cccc(C)c23)CC1,19% (inactive),,-3.82,
O=C(c1cccc2ccccc12)N1CCCCC1,,8.2 µM (active),-5.25,
O=c1ccc2c([nH]1)CCCCCCCCCC2,2.42% (inactive),,10,
COc1ccc(/C=c2/sc3n(c2=O)C(c2ccccc2OC)C2=C(N=3)c3ccccc3CC2)cc1O (stereo not given),15.6% (inactive),,-22.9,
CCC(=O)Nc1nc(C)c(-c2csc(Nc3cccc(C(=O)O)c3)n2)s1,-13.5% (inactive),,10.2,
O=C(Nc1cccc(C(F)(F)F)c1)c1cncs1,,,,inactive
COc1cc(C2NC(=O)NC(C)=C2C(C)=O)cc(OC)c1OC (stereo not given),11.4% (inactive),,0.318,
Clc1cccc(Cl)c1NC1=NCCC1,-9.95% (inactive),,6.79,
CCOC(=O)c1c(NC(=O)C2CC2)sc2c1CC(C)(C)OC2,-4.23% (inactive),,0.857,

SMILES,"lipid storage change, negative = inhibition",Potency,cell number change [%],outcome
COc1ccccc1OCC(=O)Nc1ccccc1C(=O)N1CCCCC1,,,,inactive
CCCC1(C(=O)OCC)NC(c2ccc(N(C)C)cc2)C2C(=O)N(c3ccc4c(c3)OCCO4)C(=O)C21 (stereo not given),-5.4% (inactive),,7.42,
O=C(CN1C(=O)NC2(CCCC2)C1=O)Nc1ccccc1-c1ccccc1,7.06% (inactive),,,
S=C1NC2=C(CCCC2)C2(CCCCC2)N1,3.68% (inactive),,0.876,
CC(=O)N(C)C1=C(N2CCOCC2)C(=O)c2ccccc2C1=O,-6.67% (inactive),,0.283,
C/C(=N/NS(=O)(=O)c1cccc([N+](=O)[O-])c1)c1c[nH]c2ccccc12,1.43% (inactive),,,
N/C(=N\OC(=O)/C=C/c1ccccc1)c1ccccn1,2.94% (inactive),,,
CCOC(=O)C(NC(=O)c1ccc(F)cc1)(Nc1nnc(C)s1)C(F)(F)F (stereo not given),-21.6% (inactive),,2.37,
Cc1cc(C)nc(N2CCC(C(=O)O)CC2)n1,1.1% (inactive),,,
CCN(C(=O)CSc1nnc(-c2ccccc2)n1C)C1CCS(=O)(=O)C1 (stereo not given),10.8% (inactive),,,
N#C/C(=C\c1ccccc1Cl)C(=O)Nc1ccccn1,,25.9 µM (active),7.44,
O=C(O)COCc1nc2ccccc2[nH]1,-0.005% (inactive),,0.419,
Cc1cccc(-c2nc(CN3CCCC(C(=O)NC4CCCCCC4)C3)c(C)o2)c1 (stereo not given),-4.34% (inactive),,2.33,
CCCN1C(=O)C2C(C(=O)Nc3cccc(OC)c3)C3C=CC2(O3)C1C(=O)NC1CCCCC1 (stereo not given),-3.79% (inactive),,1.47,
Cc1onc(-c2ccccc2Cl)c1C(=O)Oc1cc(N)n(S(=O)(=O)c2ccc(F)cc2)n1,-2.64% (inactive),,-4.68,
O=C(CSc1ccc(Cl)cc1)Nc1cccc(-c2nc3ncccc3o2)c1,,1.3 µM (active),-12.7,
O=C(CSc1nnc(-c2ccc(F)cc2)o1)NC1CCCCC1,,,12,inactive
CCOCCCNC(=O)C(Cc1ccccc1)NC(=O)c1ccco1 (stereo not given),,13 µM (active),-1.42,
COC(=O)CNc1nc(C2CC2)nc2c1nnn2Cc1ccccc1Cl,-17.4% (inactive),,-11.7,
Cc1cc(C)nc(SCC(=O)Nc2nccs2)n1,,,13.1,inactive
